Laboratory results from PubChem BioAssay AID1030 (National Center for Advancing Translational Sciences (NCATS), 2008).
Among all 220,000 compounds or so, about 16,000 (7.3%) were called active. About 25% were inconclusive and are not listed. Shown is part of a subset that was picked to be rich in actives. A number with no mark means an inactive call. Calls follow the shape of the dose curve; as a rule, active = well fitted inhibition curve with a large enough effect (not every such curve was filed as active); inconclusive = small, poorly fitted or top-dose-only effect, or another doubt; inactive = no such curve, though single readings can be large or run the other way.

Biological target: Aldehyde dehydrogenase 1A1 (Homo sapiens) (UniProt P00352)
Test: qHTS Assay for Inhibitors of Aldehyde Dehydrogenase 1 (ALDH1A1);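 as to activity, negative = inhibition: plate controls were no enzyme wells and a reference inhibitor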
Conditions: Purified ALDH1A1, NADH fluorescence, propionaldehyde substrate; series mostly up to 75.3 µM; activity, negative = inhibition: at the top concentration
Potency is read from the fitted curve at half-maximal effect.

Aldehyde dehydrogenase 1A1 (Homo sapiens), sequence (P00352 whole entry, looked up): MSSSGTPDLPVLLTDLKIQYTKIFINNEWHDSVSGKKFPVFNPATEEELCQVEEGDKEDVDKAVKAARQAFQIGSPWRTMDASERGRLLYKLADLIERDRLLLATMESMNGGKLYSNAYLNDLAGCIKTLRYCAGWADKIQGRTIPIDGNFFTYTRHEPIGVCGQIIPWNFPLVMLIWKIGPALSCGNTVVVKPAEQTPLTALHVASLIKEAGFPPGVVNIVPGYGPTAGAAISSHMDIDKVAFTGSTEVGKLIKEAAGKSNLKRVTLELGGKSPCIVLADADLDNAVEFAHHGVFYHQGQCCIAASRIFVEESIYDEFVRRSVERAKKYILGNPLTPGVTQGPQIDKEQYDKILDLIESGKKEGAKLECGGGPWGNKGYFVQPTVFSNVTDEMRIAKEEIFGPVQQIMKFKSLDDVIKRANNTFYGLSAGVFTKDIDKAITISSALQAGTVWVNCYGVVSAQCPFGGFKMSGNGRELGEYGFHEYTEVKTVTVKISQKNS

SMILES | Potency | activity, negative = inhibition
O=C(Cc1c(F)cccc1Cl)Nc1ccc(-n2cnnn2)cc1 | – | -5.57%
COc1ccc(Cl)cc1N(CC(=O)N1CCCCC1)S(C)(=O)=O | – | -4.02%
Cc1ccc(Cl)cc1NC(=S)N(CCN(C)C)Cc1cccs1 | – | 1.93%
CC1=CC(=C(C#N)c2nc3ccccc3s2)C=C(C)N1c1ccc(F)cc1F | – | -9.49%
Cc1ccc(C(=O)C(=S)N2CCOCC2)cc1 | – | 0.91%
CC(C)CCC(C)NC(=O)c1ccc2nccnc2c1 (stereo not given) | 20 µM (active) | –
Cc1cc2nc3c(=O)n(Cc4ccccc4)c(=O)[nH]c3nc2cc1N | 12.6 µM (active) | –
COc1ccc(N2C(=O)CC(Sc3n[nH]c(-c4ccc(C)cc4)n3)C2=O)cc1 (stereo not given) | 0.794 µM (active) | –
O=C(NCCOc1ccccc1F)Nc1ccc(Br)cc1 | – | 8.09%
COc1cccc(/C=C/C(=O)Nc2ccc3c(c2)OCCO3)c1 | – | -1.38%
Cc1ccc(NC(=O)Nc2cccc(C(F)(F)F)c2)nc1 | – | -7.02%
COc1ccccc1NC(=O)C1=C(C)NC(=O)NC1c1ccc(C)s1 (stereo not given) | – | 0.535%
O=C(/C=C/c1ccccc1)c1ccoc1 | – | 2.74%
Cc1nc2cc(NC(=O)NC3CC3)ccc2n1C | – | -9.58%
O=C(Cc1c[nH]c2ccccc12)OCCOC(=O)Cc1c[nH]c2ccccc12 | 17.8 µM (active) | –
Cc1c(CN2CCCC(C(=O)c3cccc(Cl)c3)C2)c(=O)n(-c2ccccc2)n1C (stereo not given) | – | 11.4%
O=[N+]([O-])c1ccccc1OCCCCN1CCCCC1 | – | 5.91%
O=C1CC(N2CCN(c3ccc(F)cc3)CC2)C(=O)N1c1ccccc1 (stereo not given) | – | -3.2%
C=CCN1C(=O)C(O)(CC(=O)c2ccccn2)c2ccccc21 (stereo not given) | 0.355 µM (active) | –
COc1cc(OC)c(C2=NOC(C(=O)Nc3c(C)n(C)n(-c4ccccc4)c3=O)C2)cc1Cl (stereo not given) | – | 5.57%
O=C(CC1NCCNC1=O)Nc1ccc(Oc2ccccc2)cc1 (stereo not given) | 20 µM (active) | –
CCOC(=O)c1ccc(NC(=O)C2CC(=O)Nc3nc4ccccc4n32)cc1 (stereo not given) | – | 12.3%

SMILES | Potency | activity, negative = inhibition
COC(=O)c1sc(=S)n(-c2ccc(Cl)cc2)c1C | – | -15.1%
COCOc1cc(OC)ccc1C(=O)/C=C/c1ccc([N+](=O)[O-])cc1 | – | -8.84%
COc1ccc(/C=N/NC(=O)c2ccc(Cl)cc2)cc1COC(C)=O | – | 7.34%
COCCNC(=O)C(OC(=O)c1cccs1)c1ccc(F)cc1 (stereo not given) | – | 3.83%
CCSc1ncnc2c(C#N)c3n(c12)CCCCC3 | 12.6 µM (active) | –
CC(=O)Nc1ccc(S(=O)(=O)Nc2ccc(-c3ccc4nnc(C)n4n3)cc2)cc1 | – | -0.516%
Nc1c(C(=O)O)cnn1-c1ccccc1 | inactive | –
NC(=O)C1CCN(C2OC(=O)c3ccccc32)CC1 (stereo not given) | – | -5.84%
COc1ccc(-n2c(=S)[nH]c3sc4c(c3c2=O)CCc2ccccc2-4)cc1 | 3.98 µM (active) | –
CC(C)=CCN1CCC2(CCc3ccccc32)CC1 | – | -2.6%
COC(=O)c1nc(NC(=O)c2ccc(C(C)(C)C)cc2)n[nH]1 | – | 3.87%
COC(=O)N/N=C/c1ccc(/C=N/NC(=O)OC)cc1 | – | 1.22%
O=C(Nc1nc(-c2ccc(-c3ccccc3)cc2)cs1)c1cnccn1 | – | 3.48%
CCOc1ccccc1/C=c1\sc2nc(-c3ccco3)nn2c1=O | 28.2 µM (active) | –
Cc1cnc(C(=O)OCC(=O)N2CCc3ccccc32)cn1 | 3.16 µM (active) | –
COc1cc(OC)cc(C(=O)NCCSCc2ccco2)c1 | – | 5.75%
CCCCNc1nc2c(c(=O)[nH]c(=O)n2C)n1CCOc1ccccc1 | – | 6.54%
O=C1N=C(N2CCCC2)S/C1=C\c1cccc(Br)c1 | 25.1 µM (active) | –
Cc1ccccc1CSc1nnc(-c2ccccc2)c(=O)[nH]1 | – | 1.62%
CCOC(=O)c1c(Cc2ccc(Cl)cc2)c[nH]c1C | – | -2.42%
O=C(NNC(=S)NCc1ccco1)C(c1ccccc1)c1ccccc1 | – | 1.75%
CCC(C)CN1CCC(CO)(Cc2ccccc2Cl)CC1 (stereo not given) | – | 6.32%

SMILES | Potency | activity, negative = inhibition
CCN(CC)C(=O)CN(c1cccc([N+](=O)[O-])c1)S(=O)(=O)c1ccccc1 | – | 6.73%
CCOc1ccc(NC(=O)CSc2ncnc3c2sc2ccccc23)cc1 | – | -5.68%
[O-][n+]1onc2c1CCc1[nH]c(-c3ccccc3)nc1-2 | – | 16.4%
O=c1c2ccccc2c(-c2ccccc2)nn1-c1ccccn1 | – | 8.22%
CC(/C=N/NC(=O)c1cc(-c2ccc3ccccc3c2)n[nH]1)=C\c1ccco1 | – | -3.35%
Cc1c(CCC(=O)O)c(=O)oc2cc3occ(-c4ccccc4)c3cc12 | – | 2.47%
COc1ccc(C(=O)NC(=S)Nc2ccccc2N2CCN(S(C)(=O)=O)CC2)cc1OC | 0.501 µM (active) | –
CS(=O)(=O)N(CC(=O)NCc1ccco1)c1ccc2c(c1)OCO2 | – | -0.792%
O=C(CSc1ccc2nnc(-c3ccccc3)n2n1)N1CCCc2ccccc21 | – | -10.2%
Cc1cc(C)n(Cc2cnc(N3CCOCC3)s2)n1 | – | 1.49%
COC(=O)c1ccc(NC(=O)C(C)N2C(=O)c3ccccc3C2=O)cc1 (stereo not given) | – | 3.93%
CC(C)N(C(=O)c1ccc(-c2ccccc2F)cc1)C(C)C | – | -6.51%
Cc1ccc(Cc2cnc(NC(=O)/C(C#N)=C/c3ccc(-c4cccc([N+](=O)[O-])c4)o3)s2)cc1 | – | 0.468%
NS(=O)(=O)c1ccc(NC(=O)COC(=O)CCc2c[nH]c3ccccc23)cc1 | – | -1.24%
COc1ccc(F)cc1C(=O)C1CCCN(C(=O)CCc2ccccn2)C1 (stereo not given) | – | -4.22%
Cc1occc1C(=O)N1CCCc2ccccc21 | 31.6 µM (active) | –
Cc1ccc(N(NC(=O)C(C)(C)O)C(=O)c2ccccc2)cc1C | – | -4.71%
COc1ccccc1NC(=O)CCSc1nnc(-c2ccc(O)cc2)o1 | – | -7.94%
CN(C)NC(=O)c1csnc1-c1c(Cl)cccc1Cl | – | 7.95%
O=C(O)CC1S/C(=N\N=C/c2ccccc2O)N(c2ccc(O)cc2)C1=O (stereo not given) | – | -16.7%
COC(=O)CC1c2ccccc2C(Cc2ccc(OC)cc2)=C(C)N1C(=O)OC (stereo not given) | – | -1.14% [at 13.5 µM]
CC(C)(C)c1cc(C(=O)N/N=C/c2ccc([N+](=O)[O-])s2)n[nH]1 | – | 3.41%

SMILES | Potency | activity, negative = inhibition
COc1cccc(N(CC(=O)N2CCc3ccccc3C2)S(C)(=O)=O)c1 | – | 3.68%
O=C(O)C1CCN(C(=O)c2cc(F)cc3c2OCOC3)CC1 | – | -4.59%
COc1ccc(C2=NN(c3ccccc3)C(c3cccs3)C2)cc1 (stereo not given) | – | 14.6%
Cc1ccc(C(=O)O)cc1N1C(=O)CCCC1=O | – | 14%
O=C(CCSc1ccccc1)N1CCN(c2ccccc2F)CC1 | – | -54.1%
CN(C(=O)COc1ncnc2c1cnn2-c1ccccc1)C1CCCCC1 | – | -9.75%
Cc1cc(=O)[nH]c(SCC(=O)N2c3ccccc3CC2C)n1 (stereo not given) | – | 10.4%
COc1ccc(-c2csc(NC(=O)c3ccc(N4C(=O)CCC4=O)cc3)n2)cc1OC | – | 5.15%
O=C(Cc1ccc(-c2ccccc2)cc1)NC(c1ccccc1)c1ccccc1 | 10 µM (active) | –
CCc1nnc(NC(=O)c2cccs2)s1 | – | 9%
CCc1ccc(NC(=O)CSc2nc3ccccc3c(=O)n2CCN2CCOCC2)cc1 | – | -6.19%
O=C(CCCCn1c(=O)[nH]c2ccccc2c1=O)NCc1ccc2c(c1)OCO2 | – | 7.65%
O=C1CC(Sc2ncn[nH]2)C(=O)N1c1ccccc1 (stereo not given) | 1.12 µM (active) | –
Fc1cccc(Cl)c1CSc1ccc(-c2ccco2)nn1 | 20 µM (active) | –
CSc1nc(O)c(Cc2ccccc2)c(=O)[nH]1 | – | -0.847%
CN(C)c1nccc(NCc2ccccc2)c1C#N | – | -5.36%
Cc1[nH]nc(SCC(=O)NCC(C)C)c1[N+](=O)[O-] | – | -13.8%
CC(N)(C(=O)O)c1ccc(-c2nn[nH]n2)cc1 (stereo not given) | – | -9.71%
CCCSc1nc2c(c(=O)n(C)c(=O)n2C)n1Cc1ccc(C)cc1 | 25.1 µM (active) | –
O=C1CC(c2c(F)cccc2Cl)C(n2cncn2)C(O)=C1C1NCCc2ccccc21 (stereo not given) | – | 1.49%
Cc1ccc(-c2c(C)n([O-])c3c([n+]2=O)CCC3)cc1 | – | 5.63%
Cc1cc2oc(=O)cc(-c3ccccc3)c2c(C)c1/C=C/c1ccc(F)cc1 | – | 1.81%

SMILES | Potency | activity, negative = inhibition
O=C(O)c1ccn(COc2ccc(Br)cc2)n1 | – | -0.0265%
CC(C)C1=CC2=CC[C@H]3[C@](C)(C(=O)O)CCC[C@]3(C)C2CC1 (stereo not given in full) | – | -11%
CCN(CC)CCNC(=O)c1ccc(NS(=O)(=O)c2ccc3c(c2)OCCO3)cc1 | – | 1.71%
Cc1cccc(N2CCN(C(=O)c3ccccc3NC(=O)C3CCCCC3C(=O)O)CC2)c1 (stereo not given) | – | -1.92%
COC(=O)c1ccc(NC(=O)CSc2nnc(Cc3cccn3C)n2-c2ccc(F)cc2)cc1 | 22.4 µM (active) | –
CCCC(=O)Nc1ccc2c(c1)nc1n2CCSC1 | 25.1 µM (active) | –
COc1ccc(C2c3[nH]c4ccccc4c3CCN2CCCn2cccn2)cc1C (stereo not given) | – | -9.04%
Cc1nnc(SCC(=O)N2c3ccccc3C(C)(c3ccc(Cl)cc3)CC2(C)C)s1 (stereo not given) | – | 3.67%
COc1ccc([N+](=O)[O-])cc1NC(=O)C(C)OC(=O)C1c2ccccc2Oc2ccccc21 (stereo not given) | – | 4.85%
CC1(C)CCCC2=C1CC1C(=O)N(c3ccccc3)C(=O)C1C2 (stereo not given) | – | -2.61%
O=C(CCN1C(=O)COc2ccccc21)NCCCN1CCN(c2ccc(F)cc2)CC1 | – | 8.59%
CN(CC(=O)Nc1ccccc1[N+](=O)[O-])Cc1ccc(Br)cc1 | – | -5.4%
COc1cc2c(cc1OC)CC1(CCCCC1)N=C2 | – | 7.1%
O=C(CN1CCOCC1)Nc1c(Cl)cc(Cl)cc1Cl | – | 9.81%
Cc1cccc(Oc2c([N+](=O)[O-])c(=O)n(C)c3ccccc23)c1 | 3.16 µM (active) | –
COC(=O)C(NS(=O)(=O)c1ccc(F)cc1)c1ccccc1 (stereo not given) | – | 1.82%
Cc1cc(C)cc(NC(=O)N(C)Cc2ccccc2)c1 | – | 0.822%
CCOC(=O)C1Sc2[nH]c(=O)sc2C(c2ccc(Cl)cc2)C1C(=O)OCC (stereo not given) | 11.2 µM (active) | –
CCC(=O)c1ccc(OCC(O)CN2CC(C)OC(C)C2)cc1 (stereo not given) | – | -13.7%
O=C(Nc1nc(-c2ccc3c(c2)OCO3)cs1)c1ccncc1 | – | 5.35%
O=C(Nc1ccccc1N1CCN(C(=O)c2ccccc2)CC1)c1ccc2c(c1)OCO2 | 10 µM (active) | –
CC1=C(C(=O)Nc2ccc(Cl)cc2)C(c2ccco2)NC(=O)N1 (stereo not given) | – | 7.11%
